{"source": "paper PMC11006913", "experiment_in_all_cases": "PBM; 200 nM protein, PBS", "conditions_in_all_cases": "dsDNA, one strand shown", "key": {"ALX3 [1]": {"target": "ALX3 (Homo sapiens, UniProt O95076 139-225, N203Q)", "sequence (O95076 139-225 N203Q)": "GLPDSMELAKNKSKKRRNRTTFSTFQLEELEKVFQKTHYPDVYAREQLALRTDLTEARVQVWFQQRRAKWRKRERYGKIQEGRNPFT"}, "ALX3 [2]": {"target": "ALX3 (Homo sapiens, UniProt O95076 139-225)", "sequence (O95076 139-225)": "as the sequence (O95076 139-225 N203Q) above, with Q65N counted along it"}, "PROP1": {"target": "PROP1 (Homo sapiens, UniProt O75360 56-141)", "sequence (O75360 56-141)": "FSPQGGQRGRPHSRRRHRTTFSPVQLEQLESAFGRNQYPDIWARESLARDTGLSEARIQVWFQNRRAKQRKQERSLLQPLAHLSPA"}, "ALX3 [3]": {"target": "ALX3 (Homo sapiens, UniProt O95076 139-225, N203S)", "sequence (O95076 139-225 N203S)": "as the sequence (O95076 139-225 N203Q) above, with Q65S counted along it"}, "NKX2-6 [4]": {"target": "T1, NKX2-6 (Homo sapiens, UniProt A6NCS4 118-204)", "T1 sequence": "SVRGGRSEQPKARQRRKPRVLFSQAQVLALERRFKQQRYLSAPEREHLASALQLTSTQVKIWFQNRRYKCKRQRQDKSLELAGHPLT"}, "ALX3 [5]": {"target": "ALX3 (Homo sapiens, UniProt O95076 139-225, L168Q)", "sequence (O95076 139-225 L168Q)": "as the sequence (O95076 139-225 N203Q) above, with L30Q, Q65N counted along it"}, "NKX2-6 [6]": {"target": "T2, NKX2-6 (Homo sapiens, UniProt A6NCS4 118-204, F151L)", "T2 sequence": "T1 sequence with F34L"}, "ALX3 [7]": {"target": "ALX3 (Homo sapiens, UniProt O95076 139-225, L168V)", "sequence (O95076 139-225 L168V)": "as the sequence (O95076 139-225 N203Q) above, with L30V, Q65N counted along it"}, "PAX4 [8]": {"target": "T3, PAX4 (Homo sapiens, UniProt O43316 9-242, F177V)", "T3 sequence": "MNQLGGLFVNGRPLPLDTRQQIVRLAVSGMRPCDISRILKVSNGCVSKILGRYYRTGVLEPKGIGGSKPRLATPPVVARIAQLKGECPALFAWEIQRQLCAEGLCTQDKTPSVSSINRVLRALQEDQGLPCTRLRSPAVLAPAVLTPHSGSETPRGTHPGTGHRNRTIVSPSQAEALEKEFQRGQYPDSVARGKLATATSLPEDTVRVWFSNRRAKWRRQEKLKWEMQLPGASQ"}, "PAX4 [9]": {"target": "T4, PAX4 (Homo sapiens, UniProt O43316 9-242, F177Y)", "T4 sequence": "T3 sequence with V169Y"}, "VAX1 [10]": {"target": "VAX1 (Homo sapiens, UniProt Q5SQQ9 86-172)", "sequence (Q5SQQ9 86-172)": "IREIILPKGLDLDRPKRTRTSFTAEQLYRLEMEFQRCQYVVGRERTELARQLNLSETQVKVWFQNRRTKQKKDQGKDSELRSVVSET"}, "VAX1 [11]": {"target": "VAX1 (Homo sapiens, UniProt Q5SQQ9 86-172, T142I)", "sequence (Q5SQQ9 86-172 T142I)": "as the sequence (Q5SQQ9 86-172) above, with T57I counted along it"}, "VAX1 [12]": {"target": "VAX1 (Homo sapiens, UniProt Q5SQQ9 86-172, K157R)", "sequence (Q5SQQ9 86-172 K157R)": "as the sequence (Q5SQQ9 86-172) above, with K72R counted along it"}}, "note": "Positions count from the first letter of the chain named.", "data": [{"sequence": "CGAAATCA", "values": [{"measurement": "binding signal", "setting": "ALX3 [1]", "result": "8.09 upbm affinity estimate (log intensity, higher = more binding, comparable within an allelic series)"}, {"measurement": "binding signal", "setting": "ALX3 [2]", "result": "9.04 upbm affinity estimate (log intensity, higher = more binding, comparable within an allelic series)"}, {"measurement": "binding signal", "setting": "PROP1", "result": "7.77 upbm affinity estimate (log intensity, higher = more binding, comparable within an allelic series)"}, {"measurement": "binding signal", "setting": "ALX3 [3]", "result": "8.15 upbm affinity estimate (log intensity, higher = more binding, comparable within an allelic series)"}]}, {"sequence": "GCACCCCC", "values": [{"measurement": "binding signal", "setting": "ALX3 [1]", "result": "7.73 upbm affinity estimate (log intensity, higher = more binding, comparable within an allelic series)"}, {"measurement": "binding signal", "setting": "NKX2-6 [4]", "result": "9.22 upbm affinity estimate (log intensity, higher = more binding, comparable within an allelic series)"}, {"measurement": "binding signal", "setting": "ALX3 [2]", "result": "7.8 upbm affinity estimate (log intensity, higher = more binding, comparable within an allelic series)"}, {"measurement": "binding signal", "setting": "ALX3 [5]", "result": "7.58 upbm affinity estimate (log intensity, higher = more binding, comparable within an allelic series)"}, {"measurement": "binding signal", "setting": "NKX2-6 [6]", "result": "9.15 upbm affinity estimate (log intensity, higher = more binding, comparable within an allelic series)"}, {"measurement": "binding signal", "setting": "ALX3 [7]", "result": "7.59 upbm affinity estimate (log intensity, higher = more binding, comparable within an allelic series)"}, {"measurement": "binding signal", "setting": "ALX3 [3]", "result": "7.76 upbm affinity estimate (log intensity, higher = more binding, comparable within an allelic series)"}]}, {"sequence": "CCTGGCCC", "values": [{"measurement": "binding signal", "setting": "ALX3 [1]", "result": "7.75 upbm affinity estimate (log intensity, higher = more binding, comparable within an allelic series)"}, {"measurement": "binding signal", "setting": "ALX3 [2]", "result": "7.59 upbm affinity estimate (log intensity, higher = more binding, comparable within an allelic series)"}, {"measurement": "binding signal", "setting": "ALX3 [5]", "result": "7.65 upbm affinity estimate (log intensity, higher = more binding, comparable within an allelic series)"}, {"measurement": "binding signal", "setting": "ALX3 [7]", "result": "7.67 upbm affinity estimate (log intensity, higher = more binding, comparable within an allelic series)"}, {"measurement": "binding signal", "setting": "ALX3 [3]", "result": "7.74 upbm affinity estimate (log intensity, higher = more binding, comparable within an allelic series)"}]}, {"sequence": "TATACATA", "values": [{"measurement": "binding signal", "setting": "ALX3 [1]", "result": "8.57 upbm affinity estimate (log intensity, higher = more binding, comparable within an allelic series)"}, {"measurement": "binding signal", "setting": "PAX4 [8]", "result": "10.7 upbm affinity estimate (log intensity, higher = more binding, comparable within an allelic series)"}, {"measurement": "binding signal", "setting": "PAX4 [9]", "result": "10.7 upbm affinity estimate (log intensity, higher = more binding, comparable within an allelic series)"}]}, {"sequence": "CAGCACCC", "values": [{"measurement": "binding signal", "setting": "ALX3 [1]", "result": "7.8 upbm affinity estimate (log intensity, higher = more binding, comparable within an allelic series)"}, {"measurement": "binding signal", "setting": "ALX3 [2]", "result": "7.73 upbm affinity estimate (log intensity, higher = more binding, comparable within an allelic series)"}, {"measurement": "binding signal", "setting": "ALX3 [5]", "result": "7.75 upbm affinity estimate (log intensity, higher = more binding, comparable within an allelic series)"}, {"measurement": "binding signal", "setting": "ALX3 [7]", "result": "7.68 upbm affinity estimate (log intensity, higher = more binding, comparable within an allelic series)"}, {"measurement": "binding signal", "setting": "ALX3 [3]", "result": "7.8 upbm affinity estimate (log intensity, higher = more binding, comparable within an allelic series)"}]}, {"sequence": "CACCGCCG", "values": [{"measurement": "binding signal", "setting": "ALX3 [1]", "result": "7.75 upbm affinity estimate (log intensity, higher = more binding, comparable within an allelic series)"}, {"measurement": "binding signal", "setting": "ALX3 [2]", "result": "7.68 upbm affinity estimate (log intensity, higher = more binding, comparable within an allelic series)"}, {"measurement": "binding signal", "setting": "ALX3 [5]", "result": "7.66 upbm affinity estimate (log intensity, higher = more binding, comparable within an allelic series)"}, {"measurement": "binding signal", "setting": "ALX3 [7]", "result": "7.7 upbm affinity estimate (log intensity, higher = more binding, comparable within an allelic series)"}, {"measurement": "binding signal", "setting": "ALX3 [3]", "result": "7.75 upbm affinity estimate (log intensity, higher = more binding, comparable within an allelic series)"}]}, {"sequence": "CGCTCCCC", "values": [{"measurement": "binding signal", "setting": "ALX3 [1]", "result": "7.64 upbm affinity estimate (log intensity, higher = more binding, comparable within an allelic series)"}, {"measurement": "binding signal", "setting": "ALX3 [2]", "result": "7.58 upbm affinity estimate (log intensity, higher = more binding, comparable within an allelic series)"}, {"measurement": "binding signal", "setting": "ALX3 [5]", "result": "7.75 upbm affinity estimate (log intensity, higher = more binding, comparable within an allelic series)"}, {"measurement": "binding signal", "setting": "ALX3 [7]", "result": "7.7 upbm affinity estimate (log intensity, higher = more binding, comparable within an allelic series)"}, {"measurement": "binding signal", "setting": "ALX3 [3]", "result": "7.67 upbm affinity estimate (log intensity, higher = more binding, comparable within an allelic series)"}]}, {"sequence": "AGCCGGCG", "values": [{"measurement": "binding signal", "setting": "ALX3 [1]", "result": "7.78 upbm affinity estimate (log intensity, higher = more binding, comparable within an allelic series)"}, {"measurement": "binding signal", "setting": "ALX3 [2]", "result": "7.6 upbm affinity estimate (log intensity, higher = more binding, comparable within an allelic series)"}, {"measurement": "binding signal", "setting": "VAX1 [10]", "result": "6.78 upbm affinity estimate (log intensity, higher = more binding, comparable within an allelic series)"}, {"measurement": "binding signal", "setting": "ALX3 [5]", "result": "7.66 upbm affinity estimate (log intensity, higher = more binding, comparable within an allelic series)"}, {"measurement": "binding signal", "setting": "ALX3 [7]", "result": "7.63 upbm affinity estimate (log intensity, higher = more binding, comparable within an allelic series)"}, {"measurement": "binding signal", "setting": "VAX1 [11]", "result": "6.99 upbm affinity estimate (log intensity, higher = more binding, comparable within an allelic series)"}, {"measurement": "binding signal", "setting": "ALX3 [3]", "result": "7.77 upbm affinity estimate (log intensity, higher = more binding, comparable within an allelic series)"}, {"measurement": "binding signal", "setting": "VAX1 [12]", "result": "6.79 upbm affinity estimate (log intensity, higher = more binding, comparable within an allelic series)"}]}, {"sequence": "CAGTCGCA", "values": [{"measurement": "binding signal", "setting": "ALX3 [1]", "result": "7.8 upbm affinity estimate (log intensity, higher = more binding, comparable within an allelic series)"}, {"measurement": "binding signal", "setting": "ALX3 [2]", "result": "7.85 upbm affinity estimate (log intensity, higher = more binding, comparable within an allelic series)"}, {"measurement": "binding signal", "setting": "ALX3 [5]", "result": "7.89 upbm affinity estimate (log intensity, higher = more binding, comparable within an allelic series)"}, {"measurement": "binding signal", "setting": "ALX3 [7]", "result": "7.88 upbm affinity estimate (log intensity, higher = more binding, comparable within an allelic series)"}, {"measurement": "binding signal", "setting": "ALX3 [3]", "result": "7.8 upbm affinity estimate (log intensity, higher = more binding, comparable within an allelic series)"}]}, {"sequence": "CTCCAGCC", "values": [{"measurement": "binding signal", "setting": "ALX3 [1]", "result": "7.6 upbm affinity estimate (log intensity, higher = more binding, comparable within an allelic series)"}, {"measurement": "binding signal", "setting": "ALX3 [2]", "result": "7.5 upbm affinity estimate (log intensity, higher = more binding, comparable within an allelic series)"}, {"measurement": "binding signal", "setting": "ALX3 [5]", "result": "7.62 upbm affinity estimate (log intensity, higher = more binding, comparable within an allelic series)"}, {"measurement": "binding signal", "setting": "ALX3 [7]", "result": "7.62 upbm affinity estimate (log intensity, higher = more binding, comparable within an allelic series)"}, {"measurement": "binding signal", "setting": "ALX3 [3]", "result": "7.57 upbm affinity estimate (log intensity, higher = more binding, comparable within an allelic series)"}]}, {"sequence": "CCTAACAG", "values": [{"measurement": "binding signal", "setting": "ALX3 [1]", "result": "8.02 upbm affinity estimate (log intensity, higher = more binding, comparable within an allelic series)"}, {"measurement": "binding signal", "setting": "ALX3 [2]", "result": "8.92 upbm affinity estimate (log intensity, higher = more binding, comparable within an allelic series)"}, {"measurement": "binding signal", "setting": "ALX3 [5]", "result": "8.23 upbm affinity estimate (log intensity, higher = more binding, comparable within an allelic series)"}, {"measurement": "binding signal", "setting": "ALX3 [7]", "result": "8.19 upbm affinity estimate (log intensity, higher = more binding, comparable within an allelic series)"}, {"measurement": "binding signal", "setting": "ALX3 [3]", "result": "8.09 upbm affinity estimate (log intensity, higher = more binding, comparable within an allelic series)"}]}]}
